From PubChem BioAssay (NCI)
Compounds without any hit were thinned out: in the full panel of roughly 83,000, 20% have a hit.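 The endpoint reported here, percent growth, reads 100 for growth as untreated, 0 for no net growth and -100 for all cells dead.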 Unmarked numbers belong to inactive results. Active and inactive are the calls of the source. The calls were made as follows: active = growth percent below 10; inactive = the rest.

System: MCF7 breast
Assay: NCI-60 one-dose screen, 48 h (100 = growth as untreated, 0 = no growth, -100 = all killed)
Conditions: 10 µM unless noted

SMILES | growth
COc1ccc(N2CCN(C(=O)CSc3ccc(-c4nc5cc(C)c(C)cc5[nH]4)cn3)CC2)cc1 | 42.8%
COc1ccc(Cn2cc3c(c2-c2ccccc2)CCCc2cnoc2-3)cc1 | 22.9%
O=C1Nc2ccc(Cl)cc2/C1=C/c1ccc(OCc2ccc(Br)cc2F)cc1 | 87.5%
Nc1nc(-c2cccc([N+](=O)[O-])c2)c(N=Nc2ccccc2Cl)s1 | 66.6%
Oc1ccc(-c2nnc(SCc3ccc(O)c4ncccc34)o2)cc1 | 2.57% (active)
Oc1ccc(CSc2nnc(-c3ccccc3)n2-c2ccccc2)c2cccnc12 | 3.8% (active)
Oc1ccc(-c2nnc(SCc3ccc(O)c4ncccc34)n2-c2ccccc2)cc1 | 2.53% (active)
O=C1[C@@H]2Cc3c([nH]c4ccccc34)[C@H](c3c(Cl)cccc3Cl)N2C(=O)CN1C1CCN(Cc2ccccc2)CC1 | 1.17% (active)
CC1COc2c(N3CCN(C)CC3)c(F)cc3c(=O)c(C(=O)N/N=C/c4cc[nH]c4)cn1c23 (centres undefined) | -5.35% (active)
COc1cc(C(=O)C[n+]2ccc3ccccc3c2)cc(OC)c1OC | 96.3%
O=C(NNc1nc2cc(F)cc(F)c2n2cccc12)c1ncccn1 | 9.91% (active)
O=C(N/N=C\c1ccc(Cl)cc1)c1ccc2nc(-c3ccc(Br)cc3)[nH]c2c1 | -33.2% (active)
C=CCn1c(SCC(=O)Nc2cccc(C(=O)/C=C/c3ccc(C)cc3)c2)nc2ccccc2c1=O | 26.5%
CCOC(=O)c1c(NCC(=O)Nc2ccc(Br)cc2)sc2c1CCCC2 | 11.9%
